PubChem BioAssay (NCI)
About 83,000 compounds went through this panel and 20% of them were active in at least one assay; those are over-represented in the sample as a whole.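 How to read the values: 0–100, growth inhibition (40 = 60% inhibited); 0, no net growth; -100 to 0, cell death (-40 = 40% of starting cells died; -100 = all dead).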 A number with no mark means an inactive call. Calls of active or inactive are those of the source. How the source made its calls: active means growth percent below 10; inactive means the rest.

Legend:
Test in all cases: NCI-60 one-dose screen, 48 h (100 = growth as untreated, 0 = no growth, -100 = all killed)
Settings in all cases: 10 µM unless noted
NCI-H23 lung = system: NCI-H23 lung
NCI-H226 lung = system: NCI-H226 lung
NCI-H322M lung = system: NCI-H322M lung
HOP-62 NSCLC = system: HOP-62 NSCLC
NCI-H460 lung = system: NCI-H460 lung
HOP-92 NSCLC = system: HOP-92 NSCLC
NCI-H522 lung = system: NCI-H522 lung
A549/ATCC NSCLC = system: A549/ATCC NSCLC
786-0 renal = system: 786-0 renal
COLO 205 colon = system: COLO 205 colon
DU-145 prostate = system: DU-145 prostate
K-562 leukemia = system: K-562 leukemia
MALME-3M melanoma = system: MALME-3M melanoma
MDA-MB-231 breast = system: MDA-MB-231 breast
RXF 393 renal = system: RXF 393 renal
SF-268 CNS = system: SF-268 CNS
SF-295 CNS = system: SF-295 CNS
SF-539 CNS = system: SF-539 CNS
UACC-257 melanoma = system: UACC-257 melanoma
M14 melanoma = system: M14 melanoma

SMILES	growth (NCI-H23 lung)	growth (NCI-H226 lung)	growth (NCI-H322M lung)	growth (HOP-62 NSCLC)	growth (NCI-H460 lung)	growth (HOP-92 NSCLC)	growth (NCI-H522 lung)	growth (A549/ATCC NSCLC)	growth (786-0 renal)	growth (COLO 205 colon)	growth (DU-145 prostate)	growth (K-562 leukemia)	growth (MALME-3M melanoma)	growth (MDA-MB-231 breast)	growth (RXF 393 renal)	growth (SF-268 CNS)	growth (SF-295 CNS)	growth (SF-539 CNS)	growth (UACC-257 melanoma)	growth (M14 melanoma)
COCCOc1cc2ncnc(N3CCN(c4ncc(S(=O)(=O)N5CCCCC5)cn4)CC3)c2cc1OCCOC	91.5%	97.2%	96.5%	118%	103%	89.5%	84.4%	102%	108%	121%	102%	96.3%	93.8%	106%	110%	93.3%	99.6%	107%	101%	97.8%
CCCCCCCCCCCCCCCCCCOc1ccccc1CC(=O)OCC[N+](C)(C)C	40.2%	28.7%	66.5%	4.93% (active)	13.5%	-14% (active)	2.19% (active)	11.5%	20.8%	-67.3% (active)	36.1%	18.6%	26.9%	-2.29% (active)	-54% (active)	15%	45.8%	21.3%	22.3%	6.22% (active)
O=C1c2ccccc2-c2c1c1c(=O)[nH]c3ccccc3c1n2Cc1ccccc1	63.1%	29.5%	58.4%	75.8%	58.9%	56.4%	35%	44.9%	39.7%	73.8%	79%	63.3%	14%	62%	25.2%	50.7%	60.3%	55.7%	74.9%	84.2%
COc1ccc(C2=Nc3c(N)nc(N)nc3NC(c3cccc(Nc4ccnc5cc(C(F)(F)F)ccc45)c3)C2)cc1 (stereo not given)	85.8%	97.2%	99.6%	67.8%	59.3%	57.3%	44.9%	63.1%	73%	57.7%	75.5%	13.2%	78.3%	70.8%	54%	69.7%	78.9%	87.1%	87.8%	67.2%
CC/C(=C(/c1ccc(Cl)cc1)c1ccc(OCCN(C)C)cc1)c1ccc(Cl)cc1	73.5%	87.5%	83.6%	78.5%	37.3%	83.7%	70.3%	61.2%	66.3%	-16.1% (active)	77.7%	16%	73.9%	83.3%	68.5%	77.4%	69.7%	86.2%	72.2%	88.1%
C/C(Cc1ccc(Cl)cc1)=C(\c1ccc(O)cc1)c1ccc(Cl)cc1	85.2%	93.3%	83.3%	110%	91.5%	83.1%	84.1%	94.8%	89.5%	109%	101%	89.3%	82.5%	96.6%	100%	95%	95.1%	107%	98.2%	83.7%
N#CSc1c[nH]c2cccc(/C=C/C(=O)/C=C(/C=C/c3cccc4[nH]cc(SC#N)c34)OB(F)F)c12	-45.4% (active)	-75.9% (active)	53.7%	-26.1% (active)	4.16% (active)	-62.1% (active)	-65.2% (active)	-8.65% (active)	-51.6% (active)	-60% (active)	-69.4% (active)	-14.8% (active)	-52.8% (active)	-42.3% (active)	-77.6% (active)	8.33% (active)	-4.04% (active)	-8.18% (active)	-50.6% (active)	-40.9% (active)
COc1ccc(CNc2c3ccccc3nc3ccccc23)cc1	38.8%	51.4%	47.1%	53.9%	9.69% (active)	24.6%	53%	28.9%	32.4%	11.6%	48%	6.97% (active)	40%	47.4%	27.6%	63.4%	39.1%	27.5%	52.3%	37.1%
CCN1CCN(C(=O)[C@]23CCC(C)(C)C[C@@H]2C2=CC[C@@H]4[C@@]5(C)CCC(=O)C(C)(C)[C@@H]5CC[C@@]4(C)[C@]2(C)CC3)CC1	64.9%	71%	81.2%	78.8%	25.5%	44.9%	44.7%	46.1%	50.5%	44.2%	76.6%	21.1%	40.5%	56.5%	61%	41.5%	76.3%	48.9%	32.8%	57.1%
COc1cc(OC)c(/C=C/C(=O)c2c(OC)cccc2OC)c(OC)c1	-22% (active)	47.3%	1.28% (active)	40.1%	9.67% (active)	-1.46% (active)	-22.7% (active)	6.84% (active)	16.5%	-13.4% (active)	6.79% (active)	10.5%	51.4%	15%	-60.8% (active)	32%	1.38% (active)	-11.4% (active)	43.6%	-44.3% (active)
O=C(N/N=C/c1ccc(Cl)cc1)c1[nH]c2ccc(Cl)cc2c1-c1ccccc1	42.1%	10.9%	37.6%	23.9%	4.43% (active)	-7.26% (active)	-32% (active)	42.9%	22.1%	-72.4% (active)	-2.5% (active)	39.3%	62.3%	9.64% (active)	34.6%	27.2%	-24.1% (active)	-0.139% (active)	59.9%	20.2%
COC1=CC(c2ccc[nH]2)=N/C1=C\c1[nH]c(C)c(C)c1CCC(=O)OCc1ccccc1	-9.49% (active)	-2.19% (active)	54.5%	-3% (active)	18.6%	-27.8% (active)	-38.7% (active)	10.1%	-38.8% (active)	-64.8% (active)	18.4%	-7.62% (active)	-64.8% (active)	-49.5% (active)	-35.2% (active)	5.89% (active)	-60.1% (active)	-52.3% (active)	-49% (active)	-60.8% (active)
CCOC(=O)C1=C(c2ccccc2)N=C2SC=C(c3ccc(Cl)cc3)N2C1c1ccc(Br)cc1 (stereo not given)	69.8%	76.6%	90.9%	90.7%	85%	56.1%	69.3%	84.5%	80.6%	83.1%	90.3%	84.1%	87.4%	68.5%	68.6%	77%	88.7%	94.9%	79%	83.7%
N#Cc1c(-c2ccc(Cl)cc2)nc(NN2C(=O)c3ccccc3C2=O)nc1N1CCOCC1	97.2%	99.9%	111%	97.9%	106%	99.8%	97.5%	107%	99.8%	110%	107%	97%	109%	105%	107%	99.3%	101%	101%	108%	101%
Cn1cc(-c2nonc2-c2cn(C)c3ccccc23)c2ccccc21	43.1%	81%	47%	21.2%	8.94% (active)	48.8%	-20.5% (active)	21.8%	28.1%	-34% (active)	16.3%	9.77% (active)	53.4%	23.2%	1.39% (active)	48.1%	17.5%	-21.6% (active)	65.7%	6.28% (active)
CN(C)Cc1ccc(O)c(C(=O)O)c1	104%	108%	109%	106%	105%	95.5%	102%	109%	107%	117%	114%	107%	116%	121%	122%	104%	123%	100%	109%	113%
O=C(O)c1cn(C2CC2)c2cc(N3CCN(C(=O)N(c4ccccc4)c4nc(-c5ccccc5)cs4)CC3)c(F)cc2c1=O	-3.61% (active)	4.84% (active)	2.44% (active)	-1.15% (active)	2.93% (active)	-25% (active)	-25% (active)	9.6% (active)	4.01% (active)	-20.6% (active)	15.4%	9.77% (active)	2.79% (active)	-48% (active)	8.65% (active)	19%	-0.773% (active)	-7.39% (active)	1.71% (active)	17.7%
COc1ccc(OC)c(/C=N/Nc2ncnc3c2c(C)nn3C)c1	106%	92.6%	114%	92%	106%	96.2%	93.8%	104%	102%	102%	108%	93.2%	119%	81%	96.9%	87.1%	99.7%	105%	112%	101%
c1cc2c(ccc3[nH]c(-c4ccc5[nH]ncc5c4)c4c(c32)CCCC4)n1	74.3%	58.6%	92.2%	42.5%	22.3%	40%	47.4%	32.5%	56%	58%	66%	2.93% (active)	35.9%	78.4%	89.3%	62.3%	63.6%	62.9%	74.9%	61.9%
CCCNC(=O)Nc1ccc2cc3ccc(NC(=O)NCCC)cc3nc2c1	86.4%	90.7%	100%	81.8%	104%	79.2%	79%	95.9%	82.3%	99.3%	118%	60.8%	79.1%	98.8%	77.7%	84.3%	115%	66.5%	87.5%	89.1%
COc1ccc(NC(=O)c2sc3nc(C)c(C(=O)/C=C/c4ccccc4)cc3c2N)cc1	63%	65.6%	13.1%	60.8%	6.63% (active)	109%	41.7%	34%	2.08% (active)	72.8%	26.5%	14.4%	97.3%	60.8%	-1.08% (active)	28.7%	48.8%	38.2%	98.3%	61.5%
COc1ccc(OC)c(Nc2nnc(-c3ccc(O)c(OC)c3)o2)c1	70.7%	77.1%	86.9%	77.6%	82.8%	85.1%	61.1%	75.5%	36.7%	117%	51.4%	32.3%	79.9%	69.4%	52.7%	68.8%	100%	49.9%	115%	74.6%
CC(=O)N1N=C(c2ccc(Nc3nc(Nc4ccccc4)nc(Nc4ccccc4)n3)cc2)CC1c1cccc([N+](=O)[O-])c1 (stereo not given)	94.6%	113%	96.2%	78.8%	107%	56.8%	104%	93.3%	89.9%	88.1%	102%	80.8%	136%	73.7%	-0.925% (active)	109%	104%	89.8%	92.3%	94.8%
O=C(c1ccncc1)N1N=C(c2ccc(Cl)cc2)C[C@H]1c1cn(-c2ccccc2)nc1-c1ccccc1	91.5%	89.9%	92.7%	92.8%	88.2%	67%	96.1%	81.7%	97.9%	119%	99.8%	90.5%	108%	69.6%	87.6%	89.4%	78.8%	81.2%	89.6%	107%
Cc1ccc(C2=Nc3c(N)ncnc3NC(c3cccc(Nc4ccnc5cc(C(F)(F)F)ccc45)c3)C2)cc1 (stereo not given)	44.3%	59.8%	67.2%	41.1%	21.2%	2.86% (active)	30.6%	24.6%	42.6%	9.89% (active)	64.9%	5.65% (active)	35.3%	29.6%	0.783% (active)	40.1%	25%	56.1%	51.7%	16%
c1ccc(-c2oc(-c3ccccc3)c(CN3CCCCC3)c2CN2CCCCC2)cc1	26%	47.5%	52.9%	54.2%	24.8%	4.02% (active)	2.64% (active)	56.2%	38.7%	6.83% (active)	57.7%	7.49% (active)	-12.5% (active)	29.6%	2.14% (active)	57.9%	37.3%	46.7%	15.8%	1.67% (active)
C=CCOC(=O)Nc1cccn([C@H](Cc2ccccc2)C(=O)NCCC(C)C)c1=O	89.7%	82%	103%	104%	105%	87.5%	99.5%	97.9%	112%	110%	110%	110%	103%	101%	110%	106%	94.5%	109%	102%	121%
COc1ccc(-c2nc3cc(C(=O)NCc4ccccc4)ccc3n2C2CCCCC2)cc1	99.6%	102%	81%	90.1%	72.2%	92.8%	76.8%	74%	70.8%	64.7%	82.8%	41.1%	102%	77.5%	90.2%	79.4%	51%	60.2%	96.7%	78.1%
